# Of roughly 7,900 targets only a part is listed; those with a hit were picked by preference. About 0.6% of all pairs of compound and target were hits. A number with no mark means an inactive call.
# Compound: C1=CC=C(C=C1)[C@H](COC2=CC3=C(C=C2)NC(=O)N3)NC(=O)C4=CC=CN(C4=O)CC5=CC(=C(C=C5)F)F
# Test: log2 fold change, soluble protein after heating vs DMSO (PISA); higher = thermal stabilisation; K562 cells, 10 uM, 30 min; active = over 0.2 and 3.5 SD of the protein, either way, in both replicates (recomputed)
# Outline: (§1)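 K562 cells at 2×10^6 cells/mL were exposed to 10 μM compound for 30 min, then aliquots were heated for 3 min across 48°C-58°C, pooled, and extracted in PBS containing 0.5% NP-40 at 4°C. The supernatant after 21,000xg for 90 min was taken as soluble protein and measured by TMTpro 16plex LC-MS/MS with channel sums equalised. Thermal stability is reported relative to control samples, with values from duplicates. Fold changes are given on a log2 scale.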
# Chain of UniProt P04066 (P04066 whole entry, looked up): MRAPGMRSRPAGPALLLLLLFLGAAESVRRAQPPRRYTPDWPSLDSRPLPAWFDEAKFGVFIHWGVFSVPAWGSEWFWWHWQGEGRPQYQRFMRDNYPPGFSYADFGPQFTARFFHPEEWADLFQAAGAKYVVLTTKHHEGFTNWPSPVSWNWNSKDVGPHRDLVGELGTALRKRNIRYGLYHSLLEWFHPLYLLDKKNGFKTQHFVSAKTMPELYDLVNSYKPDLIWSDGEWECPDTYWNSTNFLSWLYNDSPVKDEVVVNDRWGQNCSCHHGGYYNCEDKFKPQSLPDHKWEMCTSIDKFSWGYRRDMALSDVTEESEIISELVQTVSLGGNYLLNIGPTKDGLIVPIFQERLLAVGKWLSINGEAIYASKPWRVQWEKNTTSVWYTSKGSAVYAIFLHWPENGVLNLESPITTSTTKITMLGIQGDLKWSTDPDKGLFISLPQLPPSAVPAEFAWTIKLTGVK
# Chain of UniProt P54652 (P54652 whole entry, looked up): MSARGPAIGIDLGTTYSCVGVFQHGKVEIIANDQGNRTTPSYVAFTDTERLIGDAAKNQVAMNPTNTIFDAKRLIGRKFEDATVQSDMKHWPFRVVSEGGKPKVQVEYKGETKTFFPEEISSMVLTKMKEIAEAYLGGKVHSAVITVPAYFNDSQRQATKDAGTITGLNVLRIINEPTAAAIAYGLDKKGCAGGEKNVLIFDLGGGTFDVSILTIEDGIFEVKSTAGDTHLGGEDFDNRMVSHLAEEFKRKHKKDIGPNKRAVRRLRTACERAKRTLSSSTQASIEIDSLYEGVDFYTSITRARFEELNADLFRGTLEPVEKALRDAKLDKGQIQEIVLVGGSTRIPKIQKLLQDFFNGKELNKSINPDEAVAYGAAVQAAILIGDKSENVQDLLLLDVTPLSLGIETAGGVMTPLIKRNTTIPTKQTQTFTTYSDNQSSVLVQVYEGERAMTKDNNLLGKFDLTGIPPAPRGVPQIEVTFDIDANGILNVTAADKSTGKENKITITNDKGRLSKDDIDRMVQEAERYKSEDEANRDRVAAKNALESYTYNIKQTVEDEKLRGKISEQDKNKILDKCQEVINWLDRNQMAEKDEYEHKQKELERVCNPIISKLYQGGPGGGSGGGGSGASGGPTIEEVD
# Chain of UniProt Q96HJ9 (Q96HJ9 whole entry, looked up): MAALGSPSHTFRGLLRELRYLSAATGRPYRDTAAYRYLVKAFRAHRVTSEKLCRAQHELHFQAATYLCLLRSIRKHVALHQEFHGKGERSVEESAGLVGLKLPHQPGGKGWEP
# Chain of UniProt P46976 (P46976 whole entry, looked up): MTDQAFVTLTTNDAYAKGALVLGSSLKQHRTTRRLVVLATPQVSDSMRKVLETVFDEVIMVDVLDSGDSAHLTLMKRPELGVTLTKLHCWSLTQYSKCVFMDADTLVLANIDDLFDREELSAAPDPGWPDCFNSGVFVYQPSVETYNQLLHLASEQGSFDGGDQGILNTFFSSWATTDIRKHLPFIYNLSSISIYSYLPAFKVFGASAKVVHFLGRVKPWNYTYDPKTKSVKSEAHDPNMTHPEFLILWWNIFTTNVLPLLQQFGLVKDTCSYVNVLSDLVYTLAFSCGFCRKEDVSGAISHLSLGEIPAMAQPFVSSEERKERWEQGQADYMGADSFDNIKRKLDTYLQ
# Chain of UniProt P52789 (P52789 whole entry, looked up): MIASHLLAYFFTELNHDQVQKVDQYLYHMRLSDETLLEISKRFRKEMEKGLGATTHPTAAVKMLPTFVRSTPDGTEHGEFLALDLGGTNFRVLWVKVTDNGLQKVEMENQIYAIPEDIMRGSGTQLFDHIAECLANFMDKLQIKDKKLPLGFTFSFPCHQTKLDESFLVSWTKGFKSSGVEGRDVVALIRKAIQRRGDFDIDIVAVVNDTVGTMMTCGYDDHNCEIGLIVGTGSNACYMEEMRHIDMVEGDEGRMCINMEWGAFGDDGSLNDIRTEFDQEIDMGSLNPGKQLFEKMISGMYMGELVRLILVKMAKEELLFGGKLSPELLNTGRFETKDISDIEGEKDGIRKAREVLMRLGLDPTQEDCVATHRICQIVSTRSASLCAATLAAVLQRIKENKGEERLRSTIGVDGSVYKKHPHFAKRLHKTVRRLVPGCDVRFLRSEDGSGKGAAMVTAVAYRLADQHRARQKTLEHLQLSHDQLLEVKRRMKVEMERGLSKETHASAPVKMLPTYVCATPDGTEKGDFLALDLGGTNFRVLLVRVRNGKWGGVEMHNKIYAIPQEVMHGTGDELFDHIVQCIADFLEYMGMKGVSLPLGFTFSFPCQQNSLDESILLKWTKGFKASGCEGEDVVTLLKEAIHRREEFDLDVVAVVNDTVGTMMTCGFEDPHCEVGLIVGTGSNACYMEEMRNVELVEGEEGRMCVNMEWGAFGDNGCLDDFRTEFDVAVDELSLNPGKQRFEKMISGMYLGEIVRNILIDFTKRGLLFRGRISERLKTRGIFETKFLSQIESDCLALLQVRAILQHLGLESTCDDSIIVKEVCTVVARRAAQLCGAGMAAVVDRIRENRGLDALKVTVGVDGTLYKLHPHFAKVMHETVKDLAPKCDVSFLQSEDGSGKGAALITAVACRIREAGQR
# Chain of UniProt P0CL80 (P0CL80 whole entry, looked up): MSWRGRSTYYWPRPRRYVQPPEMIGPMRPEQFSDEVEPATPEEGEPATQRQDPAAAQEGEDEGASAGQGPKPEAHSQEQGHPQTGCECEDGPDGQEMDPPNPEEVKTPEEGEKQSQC
# Chain of UniProt Q9NRD1 (Q9NRD1 whole entry, looked up): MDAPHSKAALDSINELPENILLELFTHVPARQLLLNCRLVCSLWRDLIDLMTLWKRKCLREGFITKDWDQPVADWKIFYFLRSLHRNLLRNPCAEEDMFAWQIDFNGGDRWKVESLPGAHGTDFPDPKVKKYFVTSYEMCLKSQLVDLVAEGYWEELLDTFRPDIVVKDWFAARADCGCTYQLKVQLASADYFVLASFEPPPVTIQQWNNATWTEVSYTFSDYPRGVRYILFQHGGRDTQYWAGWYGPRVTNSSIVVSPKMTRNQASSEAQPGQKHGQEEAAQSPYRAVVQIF
# Chain of UniProt Q9H6D7 (Q9H6D7 whole entry, looked up): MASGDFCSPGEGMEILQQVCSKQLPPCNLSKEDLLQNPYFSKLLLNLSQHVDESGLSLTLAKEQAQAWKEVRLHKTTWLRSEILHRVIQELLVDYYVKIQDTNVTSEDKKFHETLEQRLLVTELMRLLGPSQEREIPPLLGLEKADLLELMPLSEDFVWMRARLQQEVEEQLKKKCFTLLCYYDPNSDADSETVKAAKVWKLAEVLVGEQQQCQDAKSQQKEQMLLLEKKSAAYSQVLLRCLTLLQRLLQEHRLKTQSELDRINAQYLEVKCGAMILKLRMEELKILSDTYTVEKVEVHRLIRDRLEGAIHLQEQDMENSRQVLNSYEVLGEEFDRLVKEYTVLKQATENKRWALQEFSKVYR
# Chain of UniProt Q86VS8 (Q86VS8 whole entry, looked up): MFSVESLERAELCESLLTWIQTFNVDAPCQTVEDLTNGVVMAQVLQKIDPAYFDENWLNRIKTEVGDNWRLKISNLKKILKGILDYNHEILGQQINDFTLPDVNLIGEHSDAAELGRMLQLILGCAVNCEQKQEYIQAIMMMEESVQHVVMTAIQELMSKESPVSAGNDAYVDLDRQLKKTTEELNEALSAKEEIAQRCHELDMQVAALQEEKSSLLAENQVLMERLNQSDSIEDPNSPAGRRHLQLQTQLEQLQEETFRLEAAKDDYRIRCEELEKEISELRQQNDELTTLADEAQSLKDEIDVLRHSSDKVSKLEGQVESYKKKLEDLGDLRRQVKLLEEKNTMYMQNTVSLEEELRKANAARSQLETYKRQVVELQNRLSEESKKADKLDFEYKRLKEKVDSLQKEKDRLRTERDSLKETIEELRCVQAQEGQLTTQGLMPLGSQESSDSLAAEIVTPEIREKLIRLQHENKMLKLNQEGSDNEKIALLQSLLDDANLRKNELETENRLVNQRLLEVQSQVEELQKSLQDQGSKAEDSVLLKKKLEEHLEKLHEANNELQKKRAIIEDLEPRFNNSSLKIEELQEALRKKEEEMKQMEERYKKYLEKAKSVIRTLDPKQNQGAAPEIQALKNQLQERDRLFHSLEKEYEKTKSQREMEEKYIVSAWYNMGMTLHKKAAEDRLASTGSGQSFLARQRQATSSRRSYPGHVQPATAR
# Chain of UniProt Q9H4G4 (Q9H4G4 whole entry, looked up): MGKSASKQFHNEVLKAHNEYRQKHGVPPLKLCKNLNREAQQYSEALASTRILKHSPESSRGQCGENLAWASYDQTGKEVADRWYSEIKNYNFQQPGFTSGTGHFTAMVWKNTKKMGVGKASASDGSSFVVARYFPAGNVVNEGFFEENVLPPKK
# Chain of UniProt P52657 (P52657 whole entry, looked up): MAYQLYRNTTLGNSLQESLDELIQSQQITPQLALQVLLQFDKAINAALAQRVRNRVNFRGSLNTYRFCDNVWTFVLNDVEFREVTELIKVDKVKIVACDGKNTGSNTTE
# Chain of UniProt P01112 (P01112 whole entry, looked up): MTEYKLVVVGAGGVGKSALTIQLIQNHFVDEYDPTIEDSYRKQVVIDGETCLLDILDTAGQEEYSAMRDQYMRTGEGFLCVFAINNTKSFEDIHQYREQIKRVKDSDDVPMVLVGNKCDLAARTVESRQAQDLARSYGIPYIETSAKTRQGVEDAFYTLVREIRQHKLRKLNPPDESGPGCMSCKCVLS
# Chain of UniProt P02008 (P02008 whole entry, looked up): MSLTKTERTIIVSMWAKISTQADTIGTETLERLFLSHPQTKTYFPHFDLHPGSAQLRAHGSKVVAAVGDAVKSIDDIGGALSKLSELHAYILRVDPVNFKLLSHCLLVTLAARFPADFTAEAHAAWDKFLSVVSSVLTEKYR
# Chain of UniProt Q92522 (Q92522 whole entry, looked up): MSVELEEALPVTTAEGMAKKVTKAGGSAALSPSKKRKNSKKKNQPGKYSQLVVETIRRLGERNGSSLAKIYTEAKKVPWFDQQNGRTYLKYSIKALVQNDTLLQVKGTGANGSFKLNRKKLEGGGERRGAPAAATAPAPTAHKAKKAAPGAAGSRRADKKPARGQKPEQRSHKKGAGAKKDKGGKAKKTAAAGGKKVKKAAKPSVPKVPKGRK
row,Target,log2 fold change
1,IFI30 (UniProt P13284),-0.066
2,FBXO6 (UniProt Q9NRD1),0.013
3,HMGB3 (UniProt O15347),-0.005
4,HRAS (UniProt P01112),0.015
5,HOOK3 (UniProt Q86VS8),-0.065
6,GTPBP6 (UniProt O43824),0.038
7,HSPA2 (UniProt P54652),0.003
8,HDHD2 (UniProt Q9H0R4),-0.044
9,FANCI (UniProt Q9NVI1),-0.071
10,HBZ (UniProt P02008),0.047

# Compound: CC1=C(SC2=C1C(=N[C@H](C3=NN=C(N32)C)CC(=O)N)C4=CC=C(C=C4)Cl)C
# Test: as above
# Outline: as §1
row,Target,log2 fold change
1,GTF2A2 (UniProt P52657),0.057
2,FANCD2 isoform 1 (UniProt Q9BXW9),0.068
3,GTF2A1 (UniProt P52655),-0.021
4,FMC1 (UniProt Q96HJ9),0.06
5,FAT2 (UniProt Q9NYQ8),0.669 (active)
6,GLIPR2 (UniProt Q9H4G4),-0.091
7,FUCA1 (UniProt P04066),0.058
8,FAT1 (UniProt Q14517),-0.038
9,HDAC10 (UniProt Q969S8),-0.028
10,HAUS4 (UniProt Q9H6D7),-0.066
11,H1FX (UniProt Q92522),-0.146
12,HK2 (UniProt P52789),0.045
13,GAGE12F (UniProt P0CL80),0.137
14,GYG1 (UniProt P46976),-0.077

# Reference: the supplement of paper PMC10849652
